Reference: the supplement of paper PMC3334620
In all, about 33,000 sequences were measured (“E-score (-0.5 to 0.5)”: median about -0.0034, highest 2% from about 0.25 on). Shown is part of a subset that was picked to be rich in the highest values.

Target: T1, Yap3 (UniProt P38749)
T1 sequence: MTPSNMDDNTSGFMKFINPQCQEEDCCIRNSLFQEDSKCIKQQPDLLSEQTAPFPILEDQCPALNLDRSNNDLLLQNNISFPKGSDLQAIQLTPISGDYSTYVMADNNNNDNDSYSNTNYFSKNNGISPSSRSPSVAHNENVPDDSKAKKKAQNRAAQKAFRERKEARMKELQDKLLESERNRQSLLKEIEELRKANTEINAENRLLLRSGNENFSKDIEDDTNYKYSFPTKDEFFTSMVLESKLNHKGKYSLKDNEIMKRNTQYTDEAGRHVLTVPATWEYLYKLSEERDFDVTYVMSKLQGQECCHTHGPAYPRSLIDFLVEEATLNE
Test: PBM E-score (8-mer binding enrichment) (E-score (-0.5 to 0.5)); higher = stronger / more preferred TF binding
Conditions: protein concentration: 100 nM; construct: GST-full length
Procedure, shortened: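 Yeast transcription factors, full-length or as DNA-binding domains, were expressed with a GST tag using PURExpress in vitro transcription/translation. At about 100-200 nM they were applied to universal all-10-mer Agilent arrays, double-stranded by primer extension on fresh or once-stripped slides. Fluorescent anti-GST detected bound protein, and masliner normalised the scans. E-scores for ungapped eight-base words, pooled with reverse complements, came from the Universal PBM Analysis Suite.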

In order of falling “PBM E-score” value:
1. ATTAATAA  0.405
2. ATAATTAG  0.347
3. CTAATTAG  0.347
4. ATAATTAC  0.333
5. AGTATTAG  0.327
6. GTCGCGAC  0.324
7. ATTTGTTC  0.321
8. ATAATTGA  0.308
9. ATAAATAA  0.307
10. GTAATTAC  0.306
11. ATAATTAT  0.302
12. TATACTGA  0.295
13. ATATGATC  0.294
14. CATTACTA  0.292
15. GTATGAAA  0.29
16. ATAATTCA  0.282
17. GTATGATA  0.282
18. GTATCATA  0.276
19. CTTAATAA  0.275
20. CCAATTAC  0.274
21. ATTTGATA  0.273
22. ATATCATA  0.271
23. GTAAGCAA  0.27
24. ATTTCATC  0.269
25. GTATCTTA  0.267
26. GTAAATAA  0.267
27. ATAAATAT  0.267
28. CTGTGAAA  0.264
29. ATATGATA  0.264
30. AGTATTAC  0.26
31. ATAATTAA  0.259
32. GTAATTAA  0.259
33. AATTGTTC  0.257
34. AAGTTATG  0.256
35. ATGTGATA  0.255
36. CTAATTAC  0.253
37. ACAATTAT  0.248
38. ATAATTCG  0.242
39. ATTTCATA  0.239
40. GGAATTAC  0.235
41. GGAATTAA  0.233
42. CGTATTAC  0.231
43. ATTAATAG  0.228
44. GCAGTGAA  0.225
45. GTTAATAA  0.223
46. CATTACTC  0.221
47. CTTTACTA  0.22
48. TTATGAAA  0.204
49. ACAATTAC  0.203
50. GTGTGATA  0.203
51. ATTAATAC  0.201
52. ATAAAAAT  0.199
53. AGAATTAT  0.197
54. ATAAATAG  0.195
55. GCATCATA  0.193
56. CTTTGATA  0.189
57. AGTATTAA  0.186
58. CCAATTAG  0.177
59. GTAATTCA  0.177
60. AAGTTATA  0.175
61. AAGTTATT  0.174
62. CTTGGTAC  0.172
63. ATATGATG  0.171
64. ATTTGTTA  0.166
65. ATAATTCC  0.163
66. GTATGAGA  0.158
67. TTAAATAA  0.155
68. CTAAATAA  0.155
69. AAATTGTC  0.154
70. CGTATTAG  0.152
71. AGAGAAAT  0.142
72. ATAAGCAA  0.137
73. CAGAAGCA  0.137
74. CATACTGA  0.136
75. CTAATTAA  0.135
76. ATGTGAAA  0.134
77. GTATCTGA  0.133
78. GTGTGAAA  0.133
79. AGGAAGAT  0.13
80. ATGCGAAA  0.13
81. AGATCACG  0.128
82. CTATCTTA  0.126
83. CATTGTTC  0.125
84. TACCACAA  0.123
85. CAAATTAG  0.122
86. GGATGATA  0.122
87. CTATCATA  0.12
88. ATTAGAGC  0.116
89. GTAATTGA  0.115
90. CTAATTCA  0.112
91. AAGCATTA  0.106
92. GCAATTAC  0.102
93. ATATCATG  0.101
94. AGTATTAT  0.1
95. CACCACAC  0.096
96. AGATGATA  0.08
97. CCAATTAA  0.0782
98. ATCACTCG  0.0758
99. CTTTGTTC  0.0752
100. AAAGAACC  0.0747
101. CTATGATA  0.0744
102. CTAATTGA  0.0727
103. AACTAGAT  0.0716
104. AATATGGG  0.0708
105. CTCGCGAC  0.068
106. TTAATTAA  0.0675
107. GACACTAA  0.064
108. AGAATTAG  0.0612
109. CTAGTATC  0.0604
110. TGAGACAA  0.0572
111. GTCATCCA  0.0539
112. CTTAATAC  0.0534
113. TCCTACAA  0.0495
114. AGTGGTAC  0.0484
115. ACAACTGC  0.0481
116. AATCAGAA  0.0468
117. GTGAGGCA  0.0355
118. CTAAATAC  0.0333
119. GTATGAAC  0.0322
120. AAAGACCT  0.0294
121. ATATGCGG  0.0287
122. ACGTCAGC  0.0264
123. CCTCAAAC  0.0235
124. AATTGTTG  0.0159
125. CATAGTTA  0.0154
126. GTGCGAGA  0.0126
127. TCTGCTAA  0.0116
128. GATACTGA  0.0116
129. CTCTCGGA  0.00281
130. GATCGACA  -0.00076
131. ACCGCGAA  -0.00285
132. AAGGTATC  -0.00987
133. ATTTCATG  -0.0106
134. CGTTCATA  -0.0126
135. CATGACCC  -0.0127
136. GTCGCGAA  -0.0136
137. CTATGATC  -0.0167
138. CTAAGCAA  -0.0294
139. ATGTACCA  -0.0322
140. GACGCTGC  -0.0366
141. GTATCAGA  -0.0367
142. ACAATTAG  -0.0417
143. ACCACTGC  -0.048
144. GTCAAAGA  -0.0517
145. CTCGCTGC  -0.0528
146. GAGGCACA  -0.0567
147. CATTCAAC  -0.065
148. CAACAGAA  -0.0742
149. ACCCGCAG  -0.0808
150. AGCAAGTG  -0.0827
151. CCTGCATC  -0.0897
152. GTAGACCA  -0.0918
153. GGACATGA  -0.0945
154. ATTTGATC  -0.0998
155. AAGGGGCA  -0.105
156. CTGTGATA  -0.106
157. GAACGCTC  -0.11
158. ACTTAGGG  -0.112
159. CAACAGGG  -0.116
160. CTGCCCTA  -0.132
161. TCGGGCCA  -0.132
162. ATCAGAGG  -0.132
163. CGCTGCTC  -0.133
164. AGTAGCCA  -0.141
165. AGCACGCC  -0.157
166. AGTCAGGG  -0.185
167. CATGCACC  -0.191
168. CTCTAGAA  -0.214
169. CGGGCCTA  -0.255
170. GGGCCACC  -0.256
171. GAAGAGCA  -0.258
172. GGGCTCCA  -0.262
173. CCAGGTTC  -0.317
174. GCTTCCCC  -0.346
